# Test results as given in ChEMBL document CHEMBL3988442, “University of Dundee, Small-Polar-MMV Screening Library” (2021).
# For some assays here: Results with a measured potency or affinity are listed apart.
# Assays:
# Set-up in all cases: scale not given: direction of the effect not stated beside the values
# [1] = target: Protein translocase subunit SecA (Escherichia coli (strain K12)) (UniProt P10408); assay: Assay to Identify E. coli SecA ATPase Inhibitors; type: functional; conditions: 30 µM
# Chain of Protein translocase subunit SecA (Escherichia coli (strain K12)) (P10408 whole entry): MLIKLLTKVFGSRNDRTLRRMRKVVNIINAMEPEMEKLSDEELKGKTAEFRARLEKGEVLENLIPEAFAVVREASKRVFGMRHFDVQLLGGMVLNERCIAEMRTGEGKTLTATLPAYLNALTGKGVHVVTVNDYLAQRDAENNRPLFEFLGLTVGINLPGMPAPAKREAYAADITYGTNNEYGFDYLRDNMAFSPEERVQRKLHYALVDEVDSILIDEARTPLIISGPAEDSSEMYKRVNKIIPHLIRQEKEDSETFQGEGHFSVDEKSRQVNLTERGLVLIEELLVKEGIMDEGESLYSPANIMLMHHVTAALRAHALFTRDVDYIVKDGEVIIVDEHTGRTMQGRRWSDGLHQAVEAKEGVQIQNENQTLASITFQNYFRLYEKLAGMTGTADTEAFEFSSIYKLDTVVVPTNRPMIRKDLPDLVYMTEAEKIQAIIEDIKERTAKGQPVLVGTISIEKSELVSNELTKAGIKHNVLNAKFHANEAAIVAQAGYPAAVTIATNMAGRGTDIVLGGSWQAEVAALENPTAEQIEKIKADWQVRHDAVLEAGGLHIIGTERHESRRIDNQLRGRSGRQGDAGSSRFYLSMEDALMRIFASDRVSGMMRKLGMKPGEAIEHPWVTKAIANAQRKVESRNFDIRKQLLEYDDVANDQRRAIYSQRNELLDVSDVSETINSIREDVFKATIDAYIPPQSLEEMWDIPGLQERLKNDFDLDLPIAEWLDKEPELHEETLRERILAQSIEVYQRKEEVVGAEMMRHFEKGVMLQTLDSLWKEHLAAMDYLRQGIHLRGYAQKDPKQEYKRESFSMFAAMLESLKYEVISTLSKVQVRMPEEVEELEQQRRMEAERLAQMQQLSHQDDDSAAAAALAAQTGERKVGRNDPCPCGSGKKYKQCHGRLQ
# [2] = target: T1, Ubiquitin-activating enzyme e1, putative (Leishmania donovani (strain BPK282A1)) (UniProt E9BSI1); assay: Leishmania donovani Ubiquitin Activating Enzyme (LdE1); type: functional; conditions: 30 µM
# T1 sequence (whole entry): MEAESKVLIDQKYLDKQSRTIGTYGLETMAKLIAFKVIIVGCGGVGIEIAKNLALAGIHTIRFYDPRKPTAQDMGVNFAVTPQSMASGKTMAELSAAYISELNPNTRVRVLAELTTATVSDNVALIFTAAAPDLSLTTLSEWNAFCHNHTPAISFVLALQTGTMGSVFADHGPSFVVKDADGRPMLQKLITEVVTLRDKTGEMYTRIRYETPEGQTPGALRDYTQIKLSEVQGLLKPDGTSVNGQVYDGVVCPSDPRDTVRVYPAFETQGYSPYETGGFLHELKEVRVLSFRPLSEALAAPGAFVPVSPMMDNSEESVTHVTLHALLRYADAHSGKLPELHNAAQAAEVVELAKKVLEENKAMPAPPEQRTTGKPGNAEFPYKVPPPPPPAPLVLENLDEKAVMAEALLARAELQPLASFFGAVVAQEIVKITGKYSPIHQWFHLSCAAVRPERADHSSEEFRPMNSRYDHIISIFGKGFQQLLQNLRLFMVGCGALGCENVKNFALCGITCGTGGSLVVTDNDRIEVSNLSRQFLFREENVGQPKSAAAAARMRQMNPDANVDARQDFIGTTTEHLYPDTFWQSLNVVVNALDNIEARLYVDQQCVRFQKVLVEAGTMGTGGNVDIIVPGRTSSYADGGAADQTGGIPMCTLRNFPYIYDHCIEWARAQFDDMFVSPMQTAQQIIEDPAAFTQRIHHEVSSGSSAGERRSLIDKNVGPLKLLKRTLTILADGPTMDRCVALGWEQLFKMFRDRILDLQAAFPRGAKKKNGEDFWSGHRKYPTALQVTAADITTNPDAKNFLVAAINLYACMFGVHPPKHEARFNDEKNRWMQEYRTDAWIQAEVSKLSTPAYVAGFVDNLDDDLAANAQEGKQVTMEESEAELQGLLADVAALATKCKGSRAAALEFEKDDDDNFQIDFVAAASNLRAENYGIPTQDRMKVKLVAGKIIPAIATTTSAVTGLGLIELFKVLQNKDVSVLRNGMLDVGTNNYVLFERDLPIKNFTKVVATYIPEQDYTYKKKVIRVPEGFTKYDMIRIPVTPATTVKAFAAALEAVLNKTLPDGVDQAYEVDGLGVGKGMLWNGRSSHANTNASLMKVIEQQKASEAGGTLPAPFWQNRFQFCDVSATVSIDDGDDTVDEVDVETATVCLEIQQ
# [3] = target: AMP-activated protein kinase, AMPK (Homo sapiens) (UniProt P54646+O43741+P54619+Q9UGJ0+Q9Y478+Q13131+Q9UGI9); assay: AMP-dependent Kinase enzyme assay. An in vitro enzyme assay that detects ADP turnover that is directly proportional to AMPK activity. This uses naive AMPK that is activated during the assay with MK-8722; type: functional; conditions: 30 µM
# [4] = target: Sialic acid-binding Ig-like lectin 9 (Homo sapiens) (UniProt Q9Y336); assay: Hs-Siglec9 ALPHAscreen SOP 20170721; conditions: 10 µM
# Chain of Sialic acid-binding Ig-like lectin 9 (Homo sapiens) (Q9Y336 whole entry): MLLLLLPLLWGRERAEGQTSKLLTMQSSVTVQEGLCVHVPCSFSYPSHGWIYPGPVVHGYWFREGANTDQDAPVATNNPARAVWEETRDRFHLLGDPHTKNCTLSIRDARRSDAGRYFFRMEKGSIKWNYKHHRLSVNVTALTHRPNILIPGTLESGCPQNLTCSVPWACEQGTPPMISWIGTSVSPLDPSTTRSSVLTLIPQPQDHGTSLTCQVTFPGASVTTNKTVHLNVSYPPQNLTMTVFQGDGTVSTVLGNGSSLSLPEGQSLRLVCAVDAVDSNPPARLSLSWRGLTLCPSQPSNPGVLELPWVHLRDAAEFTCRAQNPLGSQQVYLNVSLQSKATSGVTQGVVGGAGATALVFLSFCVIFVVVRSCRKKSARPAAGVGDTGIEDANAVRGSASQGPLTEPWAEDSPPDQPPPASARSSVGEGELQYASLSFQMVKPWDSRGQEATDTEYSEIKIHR
# Trypanosoma cruzi = assay: Trypanosoma cruzi phosphomannomutase and mannose-1-phosphate guanylyltransferase assay; type: functional; conditions: 10 µM
# [5] = target: T2, Arginase-2, mitochondrial (Homo sapiens) (UniProt P78540); assay: in vitro enzyme assay to detect the production of urea directly proportional to the activity of Arginase II; type: functional; conditions: 33.3 µM; note: in the data most compounds retested in dose-response had high values
# T2 sequence (whole entry): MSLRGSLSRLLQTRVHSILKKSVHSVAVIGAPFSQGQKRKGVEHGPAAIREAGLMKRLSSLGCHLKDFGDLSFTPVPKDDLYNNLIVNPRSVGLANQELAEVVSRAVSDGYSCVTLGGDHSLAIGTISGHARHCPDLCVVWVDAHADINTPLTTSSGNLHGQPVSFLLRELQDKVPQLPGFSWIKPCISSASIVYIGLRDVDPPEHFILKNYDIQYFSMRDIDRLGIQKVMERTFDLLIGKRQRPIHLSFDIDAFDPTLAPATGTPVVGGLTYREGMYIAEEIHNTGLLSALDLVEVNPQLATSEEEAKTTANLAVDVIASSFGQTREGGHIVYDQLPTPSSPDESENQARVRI
# [6] = target: T3, Proteasome subunit beta (Trypanosoma cruzi) (UniProt O96673); assay: Trypanosoma cruzi proteasome chymotrypsin-like activity (TcProtChymo) assay.; note: in the data most compounds retested in dose-response had high values; type: functional; conditions: 9.37 µM
# T3 sequence (whole entry): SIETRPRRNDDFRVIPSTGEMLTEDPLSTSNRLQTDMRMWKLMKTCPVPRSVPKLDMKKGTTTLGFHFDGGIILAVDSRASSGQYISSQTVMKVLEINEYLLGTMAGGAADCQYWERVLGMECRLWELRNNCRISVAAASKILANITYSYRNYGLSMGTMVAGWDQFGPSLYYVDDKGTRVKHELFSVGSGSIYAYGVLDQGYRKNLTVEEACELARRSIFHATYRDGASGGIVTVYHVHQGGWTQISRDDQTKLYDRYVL
# Homo sapiens = species: Homo sapiens; assay: To identify inhibition of the IFN signalling (Jak-Stat) pathway via expression of an eGFP reporter gene under the control of an IFN-stimulated response element (ISRE) containing MxA promoter.; type: functional; conditions: 30 µM
# [7] = target: T4, Tyrosyl-tRNA synthetase, putative (Trypanosoma cruzi (strain CL Brener)) (UniProt Q4DSP6); assay: Trypanosoma cruzi tyrosyl tRNA synthetase (TcYRS) _High Tyrosine SOP; type: functional; conditions: 30 µM; note: in the data most compounds retested in dose-response had high values
# T4 sequence (whole entry): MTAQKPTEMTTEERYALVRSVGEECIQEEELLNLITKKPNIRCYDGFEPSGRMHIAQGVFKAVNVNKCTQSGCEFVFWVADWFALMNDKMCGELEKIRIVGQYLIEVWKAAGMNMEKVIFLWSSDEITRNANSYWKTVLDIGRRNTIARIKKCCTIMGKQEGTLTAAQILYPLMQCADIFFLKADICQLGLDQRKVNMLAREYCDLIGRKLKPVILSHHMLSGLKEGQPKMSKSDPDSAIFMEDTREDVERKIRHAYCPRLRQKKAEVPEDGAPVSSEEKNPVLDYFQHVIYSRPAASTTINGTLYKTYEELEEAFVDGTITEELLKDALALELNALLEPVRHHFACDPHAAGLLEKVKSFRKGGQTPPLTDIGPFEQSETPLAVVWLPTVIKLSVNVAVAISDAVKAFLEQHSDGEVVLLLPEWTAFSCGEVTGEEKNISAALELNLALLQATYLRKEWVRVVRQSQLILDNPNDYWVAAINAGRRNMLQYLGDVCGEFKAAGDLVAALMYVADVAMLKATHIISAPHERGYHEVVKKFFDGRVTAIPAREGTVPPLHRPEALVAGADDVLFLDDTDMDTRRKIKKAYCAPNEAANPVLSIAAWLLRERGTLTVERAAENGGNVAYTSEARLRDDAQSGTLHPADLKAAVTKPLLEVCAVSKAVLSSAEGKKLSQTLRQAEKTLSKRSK
# [8] = target: T4, Tyrosyl-tRNA synthetase, putative (Trypanosoma cruzi (strain CL Brener)); assay: Trypanosoma cruzi tyrosyl tRNA synthetase (TcYRS) SOP; type: functional; conditions: 30 µM
# [9] = target: Chromo domain-containing protein 1 (Saccharomyces cerevisiae (strain ATCC 204508 / S288c) (Baker's yeast)) (UniProt P32657); assay: ScCHD-1 Enzyme Inhibition Assay; type: functional; conditions: 30 µM; note: in the data most compounds retested in dose-response had high values
# Chain of Chromo domain-containing protein 1 (Saccharomyces cerevisiae (strain ATCC 204508 / S288c) (Baker's yeast)) (P32657 whole entry, the tested form may be a part): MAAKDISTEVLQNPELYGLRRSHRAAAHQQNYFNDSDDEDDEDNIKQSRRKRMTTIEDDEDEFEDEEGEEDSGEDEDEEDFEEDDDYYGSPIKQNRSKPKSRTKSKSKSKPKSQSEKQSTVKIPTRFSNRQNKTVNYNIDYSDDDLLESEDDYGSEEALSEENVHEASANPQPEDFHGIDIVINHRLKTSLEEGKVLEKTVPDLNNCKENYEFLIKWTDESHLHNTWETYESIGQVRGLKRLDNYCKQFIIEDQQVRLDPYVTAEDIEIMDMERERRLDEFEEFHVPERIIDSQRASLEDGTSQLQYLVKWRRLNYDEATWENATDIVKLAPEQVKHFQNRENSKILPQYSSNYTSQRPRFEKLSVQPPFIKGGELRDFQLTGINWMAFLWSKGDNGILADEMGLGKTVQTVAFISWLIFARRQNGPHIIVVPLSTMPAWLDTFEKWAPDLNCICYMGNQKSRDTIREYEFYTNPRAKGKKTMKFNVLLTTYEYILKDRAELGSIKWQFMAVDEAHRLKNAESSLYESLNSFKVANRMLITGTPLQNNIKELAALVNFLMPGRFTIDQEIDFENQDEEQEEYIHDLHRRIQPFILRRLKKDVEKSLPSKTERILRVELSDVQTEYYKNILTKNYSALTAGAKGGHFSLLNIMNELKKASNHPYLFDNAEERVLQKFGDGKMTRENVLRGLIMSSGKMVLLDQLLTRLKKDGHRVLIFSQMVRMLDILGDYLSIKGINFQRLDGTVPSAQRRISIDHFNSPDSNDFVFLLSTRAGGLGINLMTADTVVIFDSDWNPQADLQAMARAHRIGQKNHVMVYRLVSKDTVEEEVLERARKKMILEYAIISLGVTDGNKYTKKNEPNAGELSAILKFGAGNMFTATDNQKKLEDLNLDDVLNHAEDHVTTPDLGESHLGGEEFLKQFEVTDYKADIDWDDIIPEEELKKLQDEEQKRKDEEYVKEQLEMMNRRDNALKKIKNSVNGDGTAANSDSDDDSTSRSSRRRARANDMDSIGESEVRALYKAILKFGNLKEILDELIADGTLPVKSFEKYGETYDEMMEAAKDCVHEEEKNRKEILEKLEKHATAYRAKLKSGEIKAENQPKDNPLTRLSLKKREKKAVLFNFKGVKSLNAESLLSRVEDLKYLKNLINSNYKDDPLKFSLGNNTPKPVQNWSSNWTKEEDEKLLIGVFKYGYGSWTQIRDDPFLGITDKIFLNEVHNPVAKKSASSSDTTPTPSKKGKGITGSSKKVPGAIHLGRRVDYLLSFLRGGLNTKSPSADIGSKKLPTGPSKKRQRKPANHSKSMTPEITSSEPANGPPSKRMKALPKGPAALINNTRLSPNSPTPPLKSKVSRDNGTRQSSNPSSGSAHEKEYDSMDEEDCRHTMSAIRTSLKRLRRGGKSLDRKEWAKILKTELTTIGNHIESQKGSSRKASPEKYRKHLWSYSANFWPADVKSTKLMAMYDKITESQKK
SMILES,Percent Effect [1],Percent Effect [2],Percent Effect [3],Percent Effect [4],Percent Effect (Trypanosoma cruzi),Percent Effect [5],Percent Effect [6],Percent Effect (Homo sapiens),Percent Effect [7],Percent Effect [8],Percent Effect [9]
CCN1CC2(CC1=O)CN(C(=O)c1ccco1)CCN(C(=O)N(C)C)C2 (stereo unspecified),-0.623%,5.48%,-1.36%,5.48%,-2.18%,-8.78%,12.6%,6.21%,6.25%,1.24%,-1.51%
Cc1cc(CNC(=O)NC(C)c2ccc(N3CCOCC3)cc2)no1 (stereo unspecified),-5.74%,10.4%,-1.83%,16.5%,5.61%,-6.9%,11.8%,-5.95%,4.3%,8.64%,-6.04%
CCn1ccnc1CN1CCN(C(C)C(=O)N2CCC(C)CC2)CC1 (stereo unspecified),-2.02%,2.7%,-8.85%,9.21%,2.88%,-3.14%,15.4%,11%,3.96%,11%,-4.46%
O=C(NCCc1ccsc1)Nc1cccnc1N1CCCC1,-3.39%,26.3%,-28.7%,0.502%,3.64%,-2.88%,11.2%,-10.3%,8.37%,35.8%,-9.48%
COc1ccc2c(ccn2CCC(=O)O)c1,-6.14%,4%,-3.9%,-8.49%,-8.45%,-7.22%,6.1%,21.8%,3.17%,-5.13%,-7.85%
CN(Cc1ncc(-c2ccccc2)o1)CC1CCCN1c1cccnn1 (stereo unspecified),-0.973%,-26%,3.71%,2.54%,7.74%,-1.9%,1.54%,-9.54%,2.86%,9.41%,-9.3%
O=C(Nc1cnccn1)[C@H]1COC[C@H]2CN(C3CCCC3)C[C@H]21,-0.257%,2.7%,-0.6%,0.701%,4.88%,2.92%,-0.0845%,-10.3%,3.96%,-1.22%,-1.78%
CCN1C[C@@H]2[C@@H](OC)CCN(S(=O)(=O)c3ccccc3)[C@@H]2C1,-1.54%,16%,3.6%,-7.4%,-7.48%,0.233%,11.4%,-3.22%,1.06%,6.41%,-5.54%
Cc1noc(C)c1-c1cccc(CC2CCN(C(=O)c3cc[nH]n3)C2)n1 (stereo unspecified),-2.86%,10.7%,9.02%,7.09%,-2.95%,-1.17%,8.72%,15.2%,4.25%,8.97%,-0.89%
Cc1ccc(N2CC[C@H]3OCC[C@@]3(C(=O)NC(C)C)C2)nn1,-2.37%,2.7%,-2.16%,0.317%,2.15%,16.7%,6.85%,4.31%,6.93%,18.3%,-5.52%
Cc1nn(C)c(C)c1-c1cncc(C2CCN(S(C)(=O)=O)CC2)n1,0.332%,-2.67%,22.7%,4.44%,-1.77%,2.1%,-3.96%,25.6%,3.19%,3.85%,0.849%
Cc1cnn(CCNCC(=O)NCc2ccccc2)c1,-0.968%,5.26%,-2.33%,11.4%,2.15%,-4.68%,0.0846%,-25%,6.4%,6.17%,4.48%
Fc1ccc(CNCC2OCCc3cn(CC4CC4)nc32)cc1 (stereo unspecified),-3.44%,0%,12.4%,6.39%,2.05%,-4.78%,12.4%,9.33%,3.24%,7.69%,8.43%
NCC1CN(c2nc(-c3ccccc3)nc3c2CCNCC3)CCO1 (stereo unspecified),-3.14%,2.74%,-7.79%,3.51%,9.32%,0.798%,-1.11%,4.88%,24%,28.4%,0.577%
c1cnnc(N2CCCC2CNCc2nc3ccccc3o2)c1 (stereo unspecified),-0.208%,2.74%,-3.71%,10.3%,0%,-3.19%,21%,-2.37%,15.6%,25.9%,-2.93%
Cc1nc(CN2CCc3nn(C(C)C)c(=O)cc3C2)oc1C,-3.86%,-2.63%,-91.7%,5.18%,-3.83%,6.83%,10.4%,-4.72%,-3.45%,-8.64%,2.02%
